Source: PubChem BioAssay (Tox21)
Results filed as inconclusive are left out. Active and inactive are the calls of the source. Unless noted, calls follow the shape of the dose curve; as a rule, active = well fitted curve in the direction sought with a large enough effect in the repeat runs; inconclusive = weak or mixed curves; inactive = no such curve, though single readings can be large; an effect the other way counts as inactive or inconclusive.

Columns and labels:
[1] = qHTS assay to identify small molecule agonists of the peroxisome proliferator-activated receptor delta (PPARd) signaling pathway - cell viability counter screen (AID 743211); also: nearly all actives have a fitted effect of over 55% in size; also: potency is read from the fitted curve at half-maximal effect
Outline: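 qHTS cell viability: PPARd-bla HEK293H; 17 h cpd, 37C; CellTiter-Glo, luminescence at 30 min RT.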

[2] = qHTS assay to identify small molecule antagonists of the peroxisome proliferator-activated receptor delta (PPARd) signaling pathway - cell viability counter screen (AID 743213); also: nearly all actives have a fitted effect of over 50% in size; also: potency is read from the fitted curve at half-maximal effect
Outline: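 Cytotoxicity counter screen: CellTiter-Glo luminescence read 30 min after addition, in the same wells as the reporter assay. There, PPARd UAS-bla HEK293H cells (3000/well) were treated 17 h at 37 C with compound and 300 nM L165041.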

[3] = qHTS assay to identify small molecule agonists of the farnesoid-X-receptor (FXR) signaling pathway - cell viability counter screen (AID 743218); also: nearly all actives have a fitted effect of over 45% in size; also: potency is read from the fitted curve at half-maximal effect
Outline: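 Parallel cytotoxicity test: compound-treated (16 h, 37 C) HEK 293T FXR-bla reporter cells were lysed with CellTiter-Glo and luminescence recorded.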

[4] = qHTS assay to identify small molecule antagonists of the farnesoid-X-receptor (FXR) signaling pathway - cell viability counter screen (AID 743221; active = well fitted cell-killing curve with a large enough effect in the repeat runs, not every such curve was filed as active; also: nearly all actives have a fitted effect of over 50% in size; also: potency is read from the fitted curve at half-maximal effect)
Outline: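 After a 5 h settling period, FXR-bla HEK 293T cells receive compound and chenodeoxycholic acid (50 uM final) and incubate 16 h at 37 C; CellTiter-Glo luminescence, read after 30 min at room temperature, reports cell viability.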

[5] = target: Vitamin D3 receptor (Homo sapiens) (UniProt P11473); test: qHTS assay to identify small molecule antagonists of the vitamin D receptor (VDR) signaling pathway (AID 743223; active = well fitted inhibition curve with a large enough effect in the signal ratio in the repeat runs, not every such curve was filed as active; the % refers to the signal ratio; also: potency is read from the fitted curve at half-maximal effect)
Outline: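 Reporter line VDR-bla; stimulus 1alpha,25-(OH)2 vitamin D3, 3 nM final; compound co-addition, 16 h 37C/5% CO2; LiveBLAzer B/G substrate 2 h RT; fluorescence intensity.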

[6] = qHTS assay to identify small molecule agonists of the vitamin D receptor (VDR) signaling pathway - cell viability counter screen (AID 743224); also: nearly all actives have a fitted effect of over 50% in size; also: potency is read from the fitted curve at half-maximal effect
Outline: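 Plated VDR-bla cells (4 h, 37C) received compound, incubated 16 h, then LiveBLAzer substrate 2 h RT; CellTiter-Glo added afterwards, luminescence read at 30 min.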

[7] = qHTS assay to identify small molecule antagonists of the vitamin D receptor (VDR) signaling pathway - cell viability counter screen (AID 743225); also: nearly all actives have a fitted effect of over 50% in size; also: potency is read from the fitted curve at half-maximal effect
Outline: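 Parallel cytotoxicity test: VDR-UAS-bla HEK 293T, 3 nM (final) 1-alpha,25-dihydroxyvitamin D3 with test compound, 16 h, 37C. Endpoint is CellTiter-Glo luminescence in the same wells.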

[8] = qHTS assay to identify small molecule agonists of the NFkB signaling pathway - cell viability counter screen (AID 1159515; calls by dose curve; also: nearly all actives have a fitted effect of over 55% in size; also: potency is read from the fitted curve at half-maximal effect)
Outline: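 Using the same wells as the NFkB reporter read, ME-180 NFkB-bla cells given compounds for 5 hr were assessed for viability via CellTiter-Glo, with luminescence taken after a 30 min room-temperature incubation.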

[9] = qHTS assay to identify small molecule agonists of the endoplasmic reticulum stress response signaling pathway - cell viability counter screen (AID 1159517; calls by dose curve; also: nearly all actives have a fitted effect of over 50% in size; also: potency is read from the fitted curve at half-maximal effect)
Outline: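 HeLa cells carrying an ESRE-driven beta-lactamase reporter receive compound for 5 hr at 37 C. Cell viability is then gauged with CellTiter-Glo by luminescence, 30 min at room temperature.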

[10] = target: Nuclear receptor ROR-gamma (Homo sapiens) (UniProt P51449); test: qHTS assay to identify small molecule antagonists of the retinoid-related orphan receptor gamma (ROR-gamma) signaling pathway (AID 1159521; also: nearly all actives have a fitted effect of over 50% in size; also: potency is read from the fitted curve at half-maximal effect)
Outline: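 Decreased RORE-driven luciferase luminescence indicates antagonism. Tet-on RORγ CHO cells received compound, then 1 uM final doxycycline 2 h later; signal read after 16 h incubation.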

[11] = qHTS assay to identify small molecule agonists of the AP-1 signaling pathway - cell viability counter screen (AID 1159525; calls by dose curve; also: nearly all actives have a fitted effect of over 55% in size; also: potency is read from the fitted curve at half-maximal effect)
Outline: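 Luminescent ATP readout (Cell Titer Glo, 30 min RT), normalised to DMSO and tetra n-octyl ammonium bromide controls. Cells were ME-180 AP-1-bla in 0.5% dialyzed FBS Opti-MEM, with a 5 h, 37 °C compound exposure.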

[12] = qHTS assay to identify small molecule antagonists of the retinoid-related orphan receptor gamma (ROR-gamma) signaling pathway - cell viability counter screen (AID 1159520); also: nearly all actives have a fitted effect of over 50% in size; also: potency is read from the fitted curve at half-maximal effect
Outline: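 Cytotoxicity was read from cellular ATP (CellTiter-Glo luminescence) after 16 hr at 37 C with 1 uM doxycycline induction. The inducer was added 2 hr after compound transfer to Tet-on ROR gamma CHO cells.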

[13] = qHTS assay to identify small molecule agonists of the AP-1 signaling pathway (AID 1159526; calls by dose curve)
[14] = target: Peroxisome proliferator-activated receptor delta (Homo sapiens) (UniProt Q03181); test: qHTS assay to identify small molecule antagonists of the peroxisome proliferator-activated receptor delta (PPARd) signaling pathway (AID 743215; active = well fitted inhibition curve with a large enough effect in the signal ratio in the repeat runs, not every such curve was filed as active; the % refers to the signal ratio;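 also: cells stimulated with agonist L165041 at 300 nM final during compound exposure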; also: potency is read from the fitted curve at half-maximal effect)
Outline: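 HEK293H UAS-bla, PPARd; agonist L165041 300 nM final with cpd in DMSO; 37 C 17 h; FRET substrate, RT 2 h; fluorescence intensity.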

[15] = target: Bile acid receptor (Homo sapiens) (UniProt Q96RI1); test: qHTS assay to identify small molecule antagonists of the farnesoid-X-receptor (FXR) signaling pathway (AID 743217; active = well fitted inhibition curve with a large enough effect in the signal ratio in the repeat runs, not every such curve was filed as active; the % refers to the signal ratio)
Outline: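 GeneBLAzer FXR-UAS-bla HEK 293T, CDCA-stimulated (50 uM final). Compound treatment 16 h, 37 °C. Detection: beta-lactamase cleavage of B/G FRET substrate, fluorescence.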

[16] = target: Peroxisome proliferator-activated receptor delta (Homo sapiens) (UniProt Q03181); test: qHTS assay to identify small molecule agonists of the peroxisome proliferator-activated receptor delta (PPARd) signaling pathway (AID 743212; calls by dose curve)
Outline: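 HEK293H PPARd-bla cells; 5 h preincubation 37 C/5% CO2; compound (DMSO) 37 C; LiveBLAzer B/G FRET substrate 2 h RT; fluorescence intensity.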

[17] = target: Bile acid receptor (Homo sapiens) (UniProt Q96RI1); test: qHTS assay to identify small molecule agonists of the farnesoid-X-receptor (FXR) signaling pathway (AID 743220; active = well fitted activation curve with a large enough effect in the signal ratio in the repeat runs, not every such curve was filed as active; the % refers to the signal ratio)
Outline: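 Beta-lactamase reporter under UAS control in GeneBLAzer FXR HEK 293T cells (5000/well) measured with LiveBLAzer FRET substrate after 2 h at room temperature. Compound exposure lasted 16 h at 37C.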

[18] = target: Vitamin D3 receptor (Homo sapiens) (UniProt P11473); test: qHTS assay to identify small molecule agonists of the vitamin D receptor (VDR) signaling pathway (AID 743222; calls by dose curve)
Outline: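 In VDR-bla cells, compound-induced beta-lactamase expression is quantified by FRET substrate fluorescence. Treatment lasts 16 h at 37C; substrate develops 2 h at room temperature.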

[19] = target: Retinoic acid receptor RXR-alpha (Homo sapiens) (UniProt P19793); test: qHTS assay to identify small molecule agonists of the RXR signaling pathway (AID 1159527; calls by dose curve; also: nearly all actives have a fitted effect of over 35% in size)
Outline: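 16 hr incubation of compound-treated RXR-alpha-UAS-bla HEK 293T cells (2% charcoal-stripped FBS, 37 C) preceded a 2 hr room-temperature LiveBLAzer FRET substrate step and blue/green fluorescence measurement.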

Measured: Potency

Peroxisome proliferator-activated receptor delta (Homo sapiens), sequence (Q03181 whole entry, looked up): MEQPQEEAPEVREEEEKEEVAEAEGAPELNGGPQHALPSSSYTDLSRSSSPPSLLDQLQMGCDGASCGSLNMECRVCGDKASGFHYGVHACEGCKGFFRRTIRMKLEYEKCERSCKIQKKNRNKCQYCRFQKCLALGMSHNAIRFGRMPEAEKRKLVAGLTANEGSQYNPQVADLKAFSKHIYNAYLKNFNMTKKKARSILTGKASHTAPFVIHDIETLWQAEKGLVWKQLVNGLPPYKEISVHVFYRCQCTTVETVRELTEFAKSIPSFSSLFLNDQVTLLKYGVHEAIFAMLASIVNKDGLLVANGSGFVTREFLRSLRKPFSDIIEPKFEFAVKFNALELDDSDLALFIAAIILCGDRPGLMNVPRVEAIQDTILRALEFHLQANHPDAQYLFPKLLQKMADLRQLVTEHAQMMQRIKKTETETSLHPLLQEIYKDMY
Vitamin D3 receptor (Homo sapiens), sequence (P11473 whole entry, looked up): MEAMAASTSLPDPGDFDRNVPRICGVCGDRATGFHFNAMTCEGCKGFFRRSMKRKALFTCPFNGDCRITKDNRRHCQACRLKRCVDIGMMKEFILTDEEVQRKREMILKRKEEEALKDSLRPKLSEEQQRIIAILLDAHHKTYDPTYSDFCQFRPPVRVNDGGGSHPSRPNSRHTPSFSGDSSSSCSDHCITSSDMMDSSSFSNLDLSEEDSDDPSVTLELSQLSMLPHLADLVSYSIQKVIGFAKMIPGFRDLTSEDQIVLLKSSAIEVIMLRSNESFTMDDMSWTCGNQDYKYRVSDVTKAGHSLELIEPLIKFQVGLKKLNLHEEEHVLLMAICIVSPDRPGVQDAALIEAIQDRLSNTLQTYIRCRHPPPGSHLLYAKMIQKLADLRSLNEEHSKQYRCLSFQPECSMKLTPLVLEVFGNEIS
Bile acid receptor (Homo sapiens), sequence (Q96RI1 whole entry, looked up): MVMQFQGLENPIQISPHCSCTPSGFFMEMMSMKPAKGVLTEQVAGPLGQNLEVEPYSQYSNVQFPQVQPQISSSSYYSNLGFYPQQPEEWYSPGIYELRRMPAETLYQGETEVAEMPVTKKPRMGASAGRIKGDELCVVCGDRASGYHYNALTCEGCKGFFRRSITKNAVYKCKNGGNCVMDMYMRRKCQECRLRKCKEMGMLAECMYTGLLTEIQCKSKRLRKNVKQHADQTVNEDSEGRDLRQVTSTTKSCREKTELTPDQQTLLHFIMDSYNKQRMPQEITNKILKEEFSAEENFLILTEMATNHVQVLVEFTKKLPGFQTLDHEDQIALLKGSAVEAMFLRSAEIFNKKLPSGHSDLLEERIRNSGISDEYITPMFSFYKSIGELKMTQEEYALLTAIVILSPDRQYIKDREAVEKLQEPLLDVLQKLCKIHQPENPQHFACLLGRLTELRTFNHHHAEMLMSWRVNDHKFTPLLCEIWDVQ
Retinoic acid receptor RXR-alpha (Homo sapiens), sequence (P19793 whole entry, looked up): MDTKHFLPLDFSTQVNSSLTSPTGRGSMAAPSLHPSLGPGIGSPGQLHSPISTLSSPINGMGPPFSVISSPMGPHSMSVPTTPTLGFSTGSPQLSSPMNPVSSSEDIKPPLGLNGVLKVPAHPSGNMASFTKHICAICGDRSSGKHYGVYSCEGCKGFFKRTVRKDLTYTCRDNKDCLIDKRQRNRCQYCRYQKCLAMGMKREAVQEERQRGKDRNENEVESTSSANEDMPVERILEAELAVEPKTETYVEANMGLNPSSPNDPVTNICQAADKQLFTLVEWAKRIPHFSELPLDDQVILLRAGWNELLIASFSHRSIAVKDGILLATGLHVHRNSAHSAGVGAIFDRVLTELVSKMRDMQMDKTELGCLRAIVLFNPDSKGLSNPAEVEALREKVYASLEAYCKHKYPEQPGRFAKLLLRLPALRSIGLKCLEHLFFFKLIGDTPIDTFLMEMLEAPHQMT

CCCCCCCCCC[N+](C)(C)CCCCCCCCCC
active: [1] 21.9 µM | [2] 19.5 µM | [3] 49 µM | [4] 54.9 µM | [5] 43.6 µM | [6] 19.5 µM | [7] 15.5 µM | [8] 54.9 µM | [9] 54.9 µM | [10] 21.7 µM | [11] 34.7 µM

O=c1c(C2CC(c3ccc(-c4ccc(Br)cc4)cc3)Cc3ccccc32)c(O)sc2ccccc12 (stereo unspecified)
inactive: [2] | [4] | [5] | [8] | [12] | [13]
active: [1] 29.8 µM | [10] 2.66 µM

Oc1c(Cl)c(Cl)cc(Cl)c1Cl
inactive: [14] | [8] | [9] | [11] | [13]
active: [10] 23.7 µM

CCCCCCCCCCCCCCCCCCn1cc[n+](C)c1
inactive: [11] | [13]
active: [1] 10.9 µM | [2] 7.72 µM | [14] 19.4 µM | [3] 48.7 µM | [4] 34.5 µM | [6] 9.72 µM | [7] 19.4 µM | [8] 48.7 µM | [12] 60.8 µM | [10] 3.05 µM

CCCCOCN(C(=O)CCl)c1c(CC)cccc1CC
active: [6] 49 µM
inactive: [15] | [3] | [7] | [8] | [9] | [12] | [11]

CCc1nn(C)c(C(=O)NCc2ccc(C(C)(C)C)cc2)c1Cl
active: [1] 38.9 µM | [2] 43.6 µM | [3] 49 µM | [6] 27.5 µM | [7] 38.9 µM | [8] 54.9 µM | [12] 21.7 µM | [10] 0.545 µM | [11] 54.9 µM
inactive: [16] | [17] | [18]

CCCCCCCCc1ccc(O)cc1
active: [8] 49.3 µM | [9] 49.3 µM | [12] 61.5 µM | [11] 22 µM

CC(C)OC(=S)S
inactive: [1] | [16] | [2] | [15] | [3] | [4] | [7] | [8] | [9] | [11]

COC12CC[C@@]3(C[C@@H]1C(C)(O)C(C)(C)C)[C@H]1Cc4ccc(O)c5c4[C@@]3(CCN1CC1CC1)[C@H]2O5 (stereo partly specified)
inactive: [17] | [7]
active: [1] 48.2 µM | [8] 54.6 µM | [12] 60.7 µM | [10] 54.1 µM | [11] 54.6 µM

COP(=S)(OC)Oc1cc(Cl)c(Br)cc1Cl
active: [10] 68.6 µM
not listed: [4] | [12] | [14] | [15] | [19]
inactive: all other assays above

COC(=O)N(C(=O)N1CO[C@@]2(C(=O)OC)Cc3cc(Cl)ccc3C2=N1)c1ccc(OC(F)(F)F)cc1
inactive: [1] | [3] | [4] | [5] | [6] | [8] | [9] | [12] | [11]

CCCCCCCCCCCCCC[P+](CCCCCC)(CCCCCC)CCCCCC (tested in a mixture with another compound)
active: [1] 2.46 µM | [2] 11 µM | [3] 7.76 µM | [4] 6.92 µM | [6] 3.09 µM | [7] 2.75 µM | [8] 17.4 µM | [9] 17.4 µM | [12] 15.4 µM | [11] 21.9 µM

CCN(CC)C(=S)[S-].CCN(CC)C(=S)[S-].[Zn+2]
active: [1] 0.545 µM | [2] 0.433 µM | [3] 3.44 µM | [4] 6.86 µM | [6] 0.217 µM | [7] 3.06 µM | [8] 12.2 µM | [12] 5.4 µM | [10] 0.856 µM | [11] 12.2 µM

Fc1cccc(Cl)c1CCl
not listed: [5] | [7] | [9] | [18]
inactive: all other assays above

Oc1ccc2ccc3cccc4ccc1c2c34
inactive: [1] | [4] | [8] | [9] | [10] | [11]

CC1(c2ccc(Oc3ccccc3)cc2)OC(=O)N(Nc2ccccc2)C1=O (stereo unspecified)
inactive: [17] | [8] | [11]
active: [1] 49.3 µM | [2] 43.9 µM | [14] 24.7 µM | [3] 39.1 µM | [6] 17.5 µM | [7] 39.1 µM | [12] 54.8 µM | [10] 6.15 µM

CC1(C)[C@H](C(=O)O[C@H](C#N)c2cccc(Oc3ccccc3)c2)[C@@H]1/C=C(\Cl)C(F)(F)F
inactive: [16] | [3] | [17] | [8] | [9] | [12] | [11] | [13]
